Bioassay records as filed in PubChem BioAssay.
Compounds with a hit are over-represented: about 4.3% of the library has one in this group of screens.
MazF activator: increases E. coli MazEF RNase cleavage of RNA; P0AE70; FAM/BHQ RNA-DNA oligo cleavage fluorescence, 5 h; activation, % at 20 µM; 0.32% of 350,000 active; AID 504720; in the data active = activation above about 50%
BoNT A protease: blocks Botulinum neurotoxin A light chain protease; 0.17% of 360,000 active; inhibition, % at 10 µM; multiplex microsphere protease substrate cleavage, flow cytometry; note: plate controls were buffer without enzyme for full effect and enzyme alone for no effect
BoNT F protease: blocks Botulinum neurotoxin F light chain protease; Multiplex microsphere protease cleavage assay, flow cytometry; inhibition, % at 10 µM; 0.22% of 360,000 active; AID 588497; in the data active = inhibition above about 35%, passing the limit was not always enough; inconclusive = no clear call, values can overlap the other calls; note: plate controls were buffer without enzyme for full effect and enzyme alone for no effect
Autofluor counter: flagged as autofluorescent in microsphere protease counterscreen | compound autofluorescence counterscreen, microsphere flow cytometry; stronger effect = higher value | fluorescence intensity (test concentration not listed) | 3.1% of 360,000 active; in the data active = fluorescence intensity above about 16000; inconclusive = no clear call, values can overlap the other calls
PfHsp40 yeast: compounds rescuing yeast from Plasmodium falciparum HSP40 toxicity. S. cerevisiae expressing PfHsp40, growth rescue, ATP luminescence. growth rescue, % at 12.5 µM. 0.68% of 340,000 active. AID 504582; in the data active = growth rescue above about 28%, passing the limit was not always enough; inconclusive = no clear call, values can overlap the other calls;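 note: yeast W303a lacking pdr1 and pdr3 grown in galactose medium; growth measured after three days at 30 °C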
Anthrax LF inh2: inhibitors of Bacillus anthracis lethal factor protease | 0.12% of 360,000 active | inhibition, % at 10 µM | multiplex microsphere protease cleavage assay, LF | P15917; note: plate controls were buffer without enzyme for full effect and enzyme alone for no effect
Target sequence (P15917 whole entry, looked up): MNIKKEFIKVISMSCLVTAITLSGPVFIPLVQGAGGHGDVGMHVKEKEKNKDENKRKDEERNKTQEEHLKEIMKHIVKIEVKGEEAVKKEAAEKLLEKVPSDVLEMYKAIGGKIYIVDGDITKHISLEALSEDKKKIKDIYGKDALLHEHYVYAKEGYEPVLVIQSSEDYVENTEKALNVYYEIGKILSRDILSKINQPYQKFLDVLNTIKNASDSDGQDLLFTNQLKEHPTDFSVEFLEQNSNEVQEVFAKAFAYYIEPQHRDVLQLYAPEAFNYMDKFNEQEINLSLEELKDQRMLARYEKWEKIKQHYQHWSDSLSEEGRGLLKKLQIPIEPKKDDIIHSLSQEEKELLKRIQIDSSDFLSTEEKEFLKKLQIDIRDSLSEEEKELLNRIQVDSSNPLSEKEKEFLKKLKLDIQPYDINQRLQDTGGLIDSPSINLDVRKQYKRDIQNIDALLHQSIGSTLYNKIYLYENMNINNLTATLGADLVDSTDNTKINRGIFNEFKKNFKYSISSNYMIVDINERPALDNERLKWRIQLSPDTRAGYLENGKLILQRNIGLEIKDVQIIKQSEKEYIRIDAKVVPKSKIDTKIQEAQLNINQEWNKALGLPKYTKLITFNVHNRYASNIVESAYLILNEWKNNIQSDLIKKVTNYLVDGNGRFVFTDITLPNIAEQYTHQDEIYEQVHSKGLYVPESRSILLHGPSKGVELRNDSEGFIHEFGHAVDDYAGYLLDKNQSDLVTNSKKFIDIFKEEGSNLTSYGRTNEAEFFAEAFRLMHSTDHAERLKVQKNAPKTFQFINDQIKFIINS
Active calls of the source: *. Cut-off read from the data, not from the text of the source, unless noted: active = inhibition above about 30%; inconclusive = no clear call, values can overlap the other calls; inactive = below that.

Results for Fc1cccc(CCN2C(=S)NC[C@@H]2Cc2ccccc2)c1 ?
MazF activator: 3; BoNT A protease: 0; BoNT F protease: 2; Autofluor counter: 3400; PfHsp40 yeast: 2; Anthrax LF inh2: 12

How did Fc1ccc(Nc2nc(N/N=C/c3ccco3)nc(N3CCCCC3)n2)cc1 do in these assays?
MazF activator: 8; BoNT A protease: 0; BoNT F protease: -2; Autofluor counter: 5481; PfHsp40 yeast: 102*; Anthrax LF inh2: -10

Results for O=C(O)CSc1nc(C(F)(F)F)cc(=O)n1-c1ccccc1 ?
MazF activator: 6; BoNT A protease: 0; BoNT F protease: 3; Autofluor counter: 9498; PfHsp40 yeast: 2; Anthrax LF inh2: 5

What do the screens show for `COc1cc(C(=O)N[C@H](C(=O)OCC(=O)NC2CCCCCC2)C(C)C)cc(OC)c1OC`?
MazF activator: -2; BoNT A protease: -6; BoNT F protease: 1; Autofluor counter: 6405; PfHsp40 yeast: 0; Anthrax LF inh2: -1

What do the screens show for `COc1ccc(N2C(=O)NC(NS(=O)(=O)c3ccc(NC(C)=O)cc3)(C(F)(F)F)C2=O)cc1` (stereo unspecified)?
MazF activator: -5; BoNT A protease: 2; BoNT F protease: 7; Autofluor counter: 5304; PfHsp40 yeast: 0; Anthrax LF inh2: 0

How did CCOC(=O)C1CCN(c2nc3ccccc3nc2C(C#N)C(=O)OC(C)C)CC1 (stereo unspecified) do in these assays?
MazF activator: 351*; BoNT A protease: 6; BoNT F protease: 21; Autofluor counter: 2860; PfHsp40 yeast: 0; Anthrax LF inh2: 5

What do the screens show for `COC(=O)/C=c1/s/c(=C(\C#N)C(=O)NCc2ccco2)n(-c2ccc(C)cc2)c1=O`?
MazF activator: 65*; BoNT A protease: 2; BoNT F protease: inconclusive; Autofluor counter: 4801; PfHsp40 yeast: -1; Anthrax LF inh2: -1

Results for Cc1ccnc(N2CCC(C(=O)Nc3nnc(C)s3)CC2)n1 ?
MazF activator: -1; BoNT A protease: -2; BoNT F protease: -8; Autofluor counter: inconclusive; PfHsp40 yeast: -1; Anthrax LF inh2: -6

Results for Cc1cc(C=C2C(=O)CCCC2=O)c(C)n1-c1ccccc1 ?
MazF activator: -3; BoNT A protease: 2; BoNT F protease: -4; Autofluor counter: 3543; PfHsp40 yeast: -3; Anthrax LF inh2: -2

What do the screens show for `O=C(CN1C(=O)COc2ccccc21)c1ccc(Cl)cc1`?
MazF activator: 4; BoNT A protease: -2; BoNT F protease: -7; Autofluor counter: 11140; PfHsp40 yeast: 0; Anthrax LF inh2: -8

Results for CCOc1ccc(-c2nnc3n2N=C(c2ccc(OC)cc2)CS3)cc1 ?
MazF activator: 10; BoNT A protease: 6; BoNT F protease: 10; Autofluor counter: 19797*; PfHsp40 yeast: 0; Anthrax LF inh2: 4

Results for CCN1C(=O)/C(=C2\C=Cc3cc(C)ccc3N2CC)OC1=S ?
MazF activator: 114*; BoNT A protease: -1; BoNT F protease: -4; Autofluor counter: 3425; PfHsp40 yeast: 1; Anthrax LF inh2: -3

How did COc1ccc(CN2CC(C(=O)NCCc3ccccc3)CC2=O)cc1 (stereo unspecified) do in these assays?
MazF activator: 0; BoNT A protease: 7; BoNT F protease: 10; Autofluor counter: 17837*; PfHsp40 yeast: -1; Anthrax LF inh2: -4

What do the screens show for `O=C(NC1CCCCC1)C(=O)c1c[nH]c2ccccc12`?
MazF activator: 7; BoNT A protease: 1; BoNT F protease: 10; Autofluor counter: 4133; PfHsp40 yeast: -1; Anthrax LF inh2: -2

Results for CCOC(=O)N1CC=C2C(C#N)=C(N)C(C#N)(C#N)[C@H](c3ccc(OCC)c(OCC)c3)[C@H]2C1 ?
MazF activator: -5; BoNT A protease: -2; BoNT F protease: -3; Autofluor counter: 20898*; PfHsp40 yeast: 0; Anthrax LF inh2: 0

How did O=C(c1ccc(Cl)cc1)c1ccc(Oc2cc(NN3CCCCC3)c([N+](=O)[O-])cc2[N+](=O)[O-])cc1 do in these assays?
MazF activator: 0; BoNT A protease: 0; BoNT F protease: -2; Autofluor counter: 3922; PfHsp40 yeast: -1; Anthrax LF inh2: -5

Results for COc1ccc(NC(=O)C2CCC(C(C)(C)C)CC2)cc1S(=O)(=O)N1CCOCC1 (stereo unspecified) ?
MazF activator: -15; BoNT A protease: 1; BoNT F protease: 0; Autofluor counter: 2839; PfHsp40 yeast: -1; Anthrax LF inh2: -4

Results for O=[N+]([O-])c1cccc(-c2cc(-c3cc(Br)ccc3O)[nH]n2)c1 ?
MazF activator: 14; BoNT A protease: -2; BoNT F protease: 3; Autofluor counter: 6184; PfHsp40 yeast: 285*; Anthrax LF inh2: -1

Results for Cc1nn(Cc2nnc(SCC(=O)Nc3ccc(Cl)cc3)n2C)c(C)c1[N+](=O)[O-] ?
MazF activator: -2; BoNT A protease: -6; BoNT F protease: -38; Autofluor counter: 3876; PfHsp40 yeast: -1; Anthrax LF inh2: inconclusive

What do the screens show for `COCCCn1c(=O)c2ccccc2n(CC(=O)Nc2ccc3c(c2)OCCO3)c1=O`?
MazF activator: 2; BoNT A protease: -2; BoNT F protease: 17; Autofluor counter: 3663; PfHsp40 yeast: -1; Anthrax LF inh2: 3

What do the screens show for `CCOC(=O)c1cc(OC(=O)c2ccccc2)n(-c2ccccc2)n1`?
MazF activator: -3; BoNT A protease: -1; BoNT F protease: -1; Autofluor counter: 23849*; PfHsp40 yeast: 112*; Anthrax LF inh2: 0

How did COC(=O)CCC(=O)N1CCCC(N2CCN(c3ccc(OC)cc3)CC2)C1 (stereo unspecified) do in these assays?
MazF activator: 8; BoNT A protease: 0; BoNT F protease: -17; Autofluor counter: 3201; PfHsp40 yeast: 2; Anthrax LF inh2: 2

Results for CNc1nc(SCc2ccc(C)cc2)nc2c1CCCC2 ?
MazF activator: 2; PfHsp40 yeast: 199*

Results for CN(c1ccccc1)S(=O)(=O)c1ccc(NC(=O)c2nc(S(C)(=O)=O)ncc2Cl)cc1 ?
MazF activator: 7; BoNT A protease: 2; BoNT F protease: 6; Autofluor counter: 5222; PfHsp40 yeast: 1; Anthrax LF inh2: 1

Results for O=C1Nc2ccccc2OC1CC(=O)N1CCOCC1 (stereo unspecified) ?
MazF activator: 2; BoNT A protease: -1; BoNT F protease: -14; Autofluor counter: 5434; PfHsp40 yeast: 0; Anthrax LF inh2: -7

How did N/C(=N\OC(=O)C12CC3CC(CC(C3)C1)C2)c1ccccc1 do in these assays?
MazF activator: -5; BoNT A protease: 5; BoNT F protease: 5; Autofluor counter: 17662*; PfHsp40 yeast: 2; Anthrax LF inh2: -10

How did NC(=O)CSc1nnc(-c2cccc(S(=O)(=O)N3CCCCC3)c2)o1 do in these assays?
MazF activator: 7; BoNT A protease: 0; BoNT F protease: -5; Autofluor counter: 3280; PfHsp40 yeast: 0; Anthrax LF inh2: 5

Results for Cc1nn2c(-c3ccncc3)nnc2c2ccccc12 ?
MazF activator: 4; BoNT A protease: -1; BoNT F protease: -13; Autofluor counter: 2980; PfHsp40 yeast: 57*; Anthrax LF inh2: -4
